Screening data (PubChem)
Compounds with a hit are over-represented: about 3.4% of the library has one in this group of screens.
SMARCA2 act: activators of SMARCA2 function; MG213 cells, MMTV-luciferase reporter, dexamethasone, overnight; actives 1% (n = 370,000); activation, % at 9.1 µM; AID 652017; in the data active = activation above about 7.8%;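 also: 0% = vehicle wells and 100% = reference activator wells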
HSF1 inhib: HSF1 inhibition; NIH3T3-HGL HSE-luciferase, MG132-induced, luminescence 8 h; hits give low values; activity change, negative = inhibition, % at 7.5 µM (by protocol); actives 0.77% (n = 300,000);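 active = more than half of replicate wells show activity change below -50%, luminescence cut by over half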;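 also: luciferase reports HSF-1 transcriptional activity via heat shock element; 0% = median of DMSO wells and -100% = zero luminescence signal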
FXN GAA850 act: increases GAA850 frataxin promoter reporter activity; HEK293 lucGAA850 FXN promoter luciferase reporter, 24 h; percent of 10 µM SAHA response; activation, % at 6 µM; actives 0.56% (n = 360,000); AID 540364;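 active = activation above the average of all compounds screened plus 3 SD, cutoff fixed separately per campaign, cut at about 7.5% in these data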;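 also: 0% = DMSO wells and 100% = 10 µM SAHA wells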
PG9 binder: small molecules binding HIV-1 gp120 antibody PG9; TR-FRET gp120-PG9 antibody binding; inhibition, % at 6.7 µM; actives 0.43% (n = 360,000); in the data active = inhibition above about 8.5%
AI-2 QS modul: modulators of Vibrio harveyi AI-2 quorum sensing system | Vibrio harveyi JMH597 AI-2 luminescence/OD600 ratio, 9 h; hits give low values; strain lacks LuxN and CqsS sensors; 0 = neutral-control median | activity change, % at 7.5 µM | actives 0.4% (n = 300,000) | AID 2094; in the data active = activity change below about -75%, passing the limit was not always enough;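 also: luminescence divided by OD600 gain over 9 h not by final OD600 alone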
HSP90 inh: inhibitors of HSP90 luciferase refolding in rabbit reticulocyte lysate. actives 0.91% (n = 290,000). inhibition, % at 5.6 µM. luciferase refolding luminescence, 3 h;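 active = inhibition above the screen-wide mean plus 3 SD, computed separately per campaign, cut at about 16% in these data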;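 also: 0% = DMSO wells and 100% = 60 µM geldanamycin wells; inhibitors lower the luminescence because luciferase stays unfolded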
The depositor's hits bear a star; nt = no result given.

SMILES	SMARCA2 act	HSF1 inhib	FXN GAA850 act	PG9 binder	AI-2 QS modul	HSP90 inh
CC(OC(=O)c1nsc(Cl)c1Cl)C(=O)NCc1ccc2c(c1)OCO2 (stereo unspecified)	-1	-85*	3	1	-4	-1
COc1cccc(CNC(=O)[C@H]2CCCN2C(=O)[C@H]2CCCN2C(=O)c2ccccc2C(F)(F)F)c1	-2	nt	nt	0	nt	nt
O=S(=O)(c1ccc2c(c1)C(=NO)c1cc(S(=O)(=O)N3CCCCC3)ccc1-2)N1CCCCC1	8	-94*	2	1	3	1
COc1cccc(Nc2nc(C(N)c3ccccc3)cs2)n1 (stereo unspecified)	-4	nt	-3	-1	nt	nt
COc1ccc(N2C(=O)CC(NNc3ncc(Cl)cc3Cl)C2=O)cc1 (stereo unspecified)	0	-60*	-2	-2	29	7
COc1cccc(OCC(=O)O/N=C(\N)c2ccncc2)c1	1	6	4	-1	-76*	1
Cc1ccc(OCc2nc(-c3cccs3)no2)c([N+](=O)[O-])c1	7.9*	55	2	-1	31	7
Cc1cccc[n+]1CC(=O)Nc1ccccc1	-1	-5	2	1	-5	1
COC(=O)[C@]12C[C@H](CC(=O)N3CCC(c4ccccc4)CC3)C(=O)N(CCC3=CCCCC3)C1=C[C@H](C1CCCC1)O[C@@H]2C	-5	nt	nt	nt	nt	nt
C#CCN1C(=O)[C@]2(OC[C@@H]3Cc4ccccc4[C@@H]3C=C2C)c2ccccc21	-1	nt	nt	1	nt	nt
O=C(CNc1ccc(Cl)cc1)c1ccc(Br)cc1	3	13	0	0	18	-3
NC(=O)c1cccnc1Nc1cccc(F)c1	0	2	-1	-1	-10	-3
COc1ccc(Cl)cc1C(=O)O/N=C(\N)c1ccccn1	7.8*	15	5	-1	nt	1
O=C(Cn1nnc(-c2ccccc2)n1)N1CCCCC1	1	-2	4	-2	-6	3
Cc1ccc2nc(N3CCN(c4cccc(C)c4C)CC3)c3nnnn3c2c1	-2	-6	4	-1	-2	2
Fc1cccc(Cl)c1/C=C/c1cnc2ccccc2n1	3	-30	3	-3	0	17*
C[C@H](CO)N1C[C@H](C)[C@@H](CN(C)C(=O)Nc2cccc(F)c2)OCc2cn(nn2)CCCC1=O	-3	nt	nt	1	nt	nt
CN(C)CCCN(C(=O)c1ccc(S(=O)(=O)N2CCc3ccccc32)cc1)c1nc2ccc(Cl)cc2s1	-1	-26	0	0	20	16*
COc1ccccc1CCn1cnc(-c2ccc(OC)c(OC)c2)c1CC(C)C	-9	nt	nt	1	nt	nt
CCC1Sc2ccc(S(=O)(=O)Nc3ccc(OC)cc3)cc2NC1=O (stereo unspecified)	-3	-56*	1	-1	4	4
CCS(=O)(=O)Nc1ccc(-c2nc3cccnc3s2)cc1	2	-41	-1	0	6	36*
COC(=O)[C@]12C[C@H](CC(=O)NCCC(C)C)C(=O)N(Cc3ccco3)C1=C[C@H](C1CCCC1)O[C@@H]2C	-1	nt	nt	nt	nt	nt
COc1ccc(Cl)cc1C(=O)NCC(=O)OCc1ccccc1	0	-52*	-2	0	-11	nt
CCN(CC)CCCN1C(=O)C2=C(C1=O)C1N(C)c3ccccc3[C@@]13C[C@@H](CO)N(C(=O)CCC(=O)OC)C3=N2 (stereo partly specified)	-2	nt	nt	nt	nt	nt
CCN(CC(=O)Nc1c(F)cccc1F)C(=O)Cc1n[nH]c(=O)c2ccccc12	2	-72*	0	0	14	nt
CC1(C)CC(=O)C=C(c2ccccc2-c2ccc3c(c2)OCO3)C1=O	-4	nt	nt	-2	nt	nt
CC[C@@H](CCCc1ccccc1OC)CCS(=O)(=O)C(C)(C)C	-3	nt	nt	nt	nt	nt
Nc1nnnn1/N=C/c1ccccc1OCc1ccc(Cl)cc1	0	18	0	-1	24	-4
CCOc1ccccc1NC(=O)Cn1c(=O)oc2cc(Cl)ccc21	-2	6	0	2	-12	0
CCOC(=O)c1c(-c2ccccc2)oc2ccc(O)c(CN(C)C)c12	0	-8	-3	-2	4	9
